Records with an inconclusive call do not appear. Where a call stands in place of a potency, no number is given. Calls of active or inactive are those of the source. Calls follow the shape of the dose curve; as a rule, active = well fitted activation curve with a large enough effect; inconclusive = small, poorly fitted or top-dose-only effect; inactive = no such curve, though single readings can be large or run the other way.
Assay: Activators of T cell receptors: Hit Validation
Settings: primary human leukocytes, cytokine release by HTRF, 48 h, TCR-stimulated with anti-CD3 beads; series mostly up to 46.1 µM
Method in brief: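 Primary human leukocytes incubated 48 hr with anti-CD3 beads plus compound, without co-stimulation. Secreted IL-2 quantified by HTRF (europium cryptate donor, d2 acceptor, 665 nm emission).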
Potency is read from the fitted curve at half-maximal effect.

| SMILES | Potency |
| --- | --- |
| N#Cc1ccc(CN2CCN(C(=O)c3ccc(S(=O)(=O)NCc4ccco4)cc3)CC2)cc1 | inactive |
| COc1ccc(OC)c(NC(=O)CSc2nc3[nH]c(=O)cc(O)c3s2)c1 | inactive |
| COc1ccccc1C(=O)NCCC(=O)N1CCN(S(=O)(=O)c2cccc(Cl)c2)CC1 | inactive |
| CN(C)CCCN1c2ccccc2Sc2ccc(Cl)cc21 | inactive |
| COc1ccc(-n2c(=O)c(CCC(=O)NCCc3ccccc3F)nc3ccccc32)cc1 | inactive |
| O=C(Nc1nnc(-c2ccccc2)s1)c1cccc(S(=O)(=O)N2CCOCC2)c1 | inactive |
| CCN(CC(=O)Nc1c(F)cccc1F)C(=O)C1CCN(S(=O)(=O)c2ccccc2C(=O)OC)CC1 | inactive |
| c1ccc(Sc2ccccn2)cc1 | inactive |
| CCOc1ccc(C(=O)N(CN2CCCC2=O)c2cccc(Cl)c2)cc1 | inactive |
| CCOC(=O)c1c(C)[nH]c(C(=O)OCC(=O)Nc2ccccc2)c1C | inactive |
| COc1ccccc1N1CCN(C(=O)C2CCN(S(=O)(=O)c3ccccc3F)CC2)CC1 | inactive |
| O=S(=O)(Nc1cc(Cl)ccc1-n1cncn1)c1ccc(F)cc1 | inactive |
| COc1cc(/C=C/C(=O)O)cc(OC)c1OC | inactive |
| COc1cc(NC(=O)CN2CCN(S(=O)(=O)/C=C/c3ccccc3)CC2)cc(OC)c1OC | inactive |
| CCN(CC)c1ccc2nc3ccccc3[n+](CC)c2c1 | 4990 nM (active) |
| CN(CC(=O)Nc1ccc(N2CCOCC2)cc1)C(=O)c1ccc(CS(C)(=O)=O)cc1 | inactive |
| CN(C)c1ccc(NC(=O)COC(=O)CNC(=O)c2cccs2)cc1 | inactive |
| Cc1ccc(S(=O)(=O)NC23CC4CC(CC(C4)C2)C3)cc1 | inactive |
| CC(=O)c1cccc(NC(=O)C(C)OC(=O)c2cccc(S(=O)(=O)N3CCN(C)CC3)c2)c1 (stereo not given) | inactive |
| Cc1ccc(NC(=S)c2ccc(N(C)C)cc2)cc1 | inactive |
| Cc1ccc(S(=O)(=O)N2CCC(C(=O)NNC(=O)c3ccccc3O)CC2)cc1C | inactive |
| CCCCCCC[C@@H](C/C=C/CCC(=O)N(C)C/C(=C/Cl)C/C(=C\C(=O)N1CC(OC)=CC1=O)OC)OC | 996 nM (active) |
| CC(C)c1nnc(SCC(=O)N2CCOCC2)n1C | inactive |
| CC1CCCC(C)N1C(=O)COC(=O)C12CC3CC(CC(Cl)(C3)C1)C2 (stereo not given) | inactive |
| O=C(Cc1cccs1)Nc1ccc(F)c(S(=O)(=O)N2CCOCC2)c1 | inactive |
| CN(C)c1ccc(N/C(N)=N/c2nc(C(F)(F)F)cc(C(F)(F)F)n2)cc1 | inactive |
| CC(C)(C)CC(=O)N1CCN(c2ccc(S(=O)(=O)N3CCOCC3)cc2[N+](=O)[O-])CC1 | inactive |
| O=C(CCCN1CCC(C(=O)c2ccc(F)cc2)CC1)c1ccc(F)cc1 | inactive |
| COc1ccc(S(=O)(=O)Nc2ccc3cn[nH]c3c2)cc1[N+](=O)[O-] | inactive |
| Cc1ccc(C(=O)OCC(=O)NCc2ccco2)cc1C | inactive |

From PubChem BioAssay AID624298 (National Center for Advancing Translational Sciences (NCATS), 2012)
